Hit rate of the full screen: of about 650,000 compounds, about 5,900 (0.91%) were called active. Cut-off read from the data, not from the text of the source: active = inhibition above about 50%; inactive = the rest. Shown is part of a subset that was picked to be rich in actives.
Each molecule was assayed against Microphthalmia-associated transcription factor (Homo sapiens) (UniProt O75030) (assay: MITF inhibitors, primary screen, biochemical, AlphaScreen, human (AID 1259374;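 note: 0% = vehicle wells with protein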)). Conditions: AlphaScreen MITF homodimerization, bead proximity signal; at 2.6 µM; stronger effect = higher value.
Chain of Microphthalmia-associated transcription factor (Homo sapiens) (O75030 whole entry, looked up): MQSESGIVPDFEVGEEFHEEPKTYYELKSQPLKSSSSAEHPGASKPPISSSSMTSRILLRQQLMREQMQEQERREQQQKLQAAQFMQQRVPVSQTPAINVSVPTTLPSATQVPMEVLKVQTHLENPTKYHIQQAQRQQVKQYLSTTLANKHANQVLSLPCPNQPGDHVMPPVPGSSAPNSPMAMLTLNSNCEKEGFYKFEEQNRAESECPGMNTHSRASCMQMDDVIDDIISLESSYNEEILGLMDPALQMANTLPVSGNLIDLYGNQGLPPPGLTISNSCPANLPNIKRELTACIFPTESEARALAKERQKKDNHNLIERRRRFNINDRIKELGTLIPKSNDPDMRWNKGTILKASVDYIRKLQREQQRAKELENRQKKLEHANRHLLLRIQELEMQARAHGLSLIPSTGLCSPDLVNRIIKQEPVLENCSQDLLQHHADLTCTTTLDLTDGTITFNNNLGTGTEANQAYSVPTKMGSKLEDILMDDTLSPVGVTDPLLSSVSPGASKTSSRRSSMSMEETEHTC
With `O=C(NCC(c1cccnc1)N1CCOCC1)c1ccc(F)cc1` (configuration not stated) the inhibition was -7.05% (inactive).
For `Cn1c(-c2ccc(F)cc2)cnc1NCc1cccnc1`, the inhibition was 72.7% (active).
In the case of `O=C(COc1ccccc1)Nc1ccc(N2CCC(NCCc3cccs3)CC2)cc1`, the inhibition is reported as 8.32% (inactive).
With `Cn1c(=O)c2c(nc(N3CCCCC3)n2CCNC2=NCCCCC2)n(C)c1=O` the inhibition was 0.31% (inactive).
With `COCCn1c(SCC(=O)Nc2c(C)cc(C)cc2C)nc2c(c1=O)SCC2` the inhibition was 1.88% (inactive).
With `CNC(=O)NC(=O)CSc1ncnc2sc(-c3ccccc3)cc12` the inhibition was 9.51% (inactive).
For `Cc1ccc(OCC(=O)N/N=C/c2cc(C)ccc2O)cc1`, the inhibition was 15.3% (inactive).
With `COc1ccc(CCN2CCC(c3nc(-c4ccc5c(c4)OCO5)no3)CC2)cc1OC` the inhibition was 7.81% (inactive).
With `COc1ccccc1/C=C/CN1CCN(C)CC1` the inhibition was 44.2% (inactive).
In the case of `COC(=O)CSc1nc(C2CC2)nc2ccccc12`, the inhibition is reported as 72.1% (active).
For `COc1ccc(NC(=O)c2cc(S(=O)(=O)NCCc3ccccc3)ccc2F)cc1`, the inhibition was 9.24% (inactive).
`COc1cccc(C2Nc3ccc(C(=O)O)cc3C3C=CCC32)c1OC` (configuration not stated) was tested, and the inhibition was 13.7% (inactive).
In the case of `CC1=C(C#N)C(=O)NC(=O)/C1=C\c1ccc(-c2ccc(Cl)c(C(=O)O)c2)o1`, the inhibition is reported as 77.7% (active).
`O=C(Nc1ccc(-c2cn3ccccc3n2)cc1)c1ccc(Br)o1` was tested, and the inhibition was 11.4% (inactive).
With `CCN(CC)CC(=O)Nc1nn(-c2ccccc2)nc1C(N)=O` the inhibition was -0.44% (inactive).
For `O=C(O)c1ccc(/C=N/Nc2ccc3ccccc3n2)cc1`, the inhibition was 10.5% (inactive).
With `Cc1ccccc1OCc1nnc(SCC(=O)NC(C)(C)C)n1C` the inhibition was 11.7% (inactive).
For `C=CCN1C(=O)/C(=C\c2cc(OC)c(O)c([N+](=O)[O-])c2)C(=O)NC1=S`, the inhibition was 57.5% (active).
With `Cc1ccc(OCCCNCCN)c(Br)c1` the inhibition was 5.41% (inactive).
For `O=C(N/N=C/c1cc(Br)ccc1O)c1cc(Br)ccc1O`, the inhibition was 8.32% (inactive).
In the case of `CCNCc1ccc(OCC(=O)Nc2ccc(OC)cc2)c(OC)c1`, the inhibition is reported as -12.6% (inactive).
With `O=C(N/C(=C\c1ccccc1F)C(=O)N1CCCCC1)c1ccc([N+](=O)[O-])cc1` the inhibition was 17.1% (inactive).
For `CC(C)(C)c1ccc(OCCCCNCCO)cc1`, the inhibition was -8.77% (inactive).
For `COc1cccc(Nc2nnc(Cc3ccc(Cl)cc3)c(=O)[nH]2)c1`, the inhibition was 10.6% (inactive).
With `O=C(C1CCN(Cc2nc3ccccc3[nH]2)CC1)N1CCN(c2ccccn2)CC1` the inhibition was 51.4% (active).
In the case of `Oc1ccc(/C=N/Nc2ccccc2Cl)c(O)c1O`, the inhibition is reported as 56.2% (active).
In the case of `O=c1c2ccccc2[nH]c(=S)n1NS(=O)(=O)c1ccccc1`, the inhibition is reported as 0.19% (inactive).
With `C/C(=N\NC(=O)C(O)(c1ccccc1)c1ccccc1)c1ccccc1O` the inhibition was -4.23% (inactive).
`O=CN1CCN(S(=O)(=O)c2ccccc2[N+](=O)[O-])CC1` was tested, and the inhibition was -7.16% (inactive).
With `Cc1ccccc1-n1c(SCC(=O)Nc2ccc(C(N)=O)cc2)nnc1-c1ccncc1` the inhibition was 24.8% (inactive).
In the case of `Cc1cnc(NCc2ccc3c(c2)OCO3)nc1NCCN1CCOCC1`, the inhibition is reported as 16% (inactive).
`COc1cc(OC)c(OC)cc1CN1CCN(c2ccccc2F)CC1` was tested, and the inhibition was 24.1% (inactive).
In the case of `Cc1nc2c(c(=O)[nH]1)C(c1ccc(Cl)c(Cl)c1)C(C#N)=C(N)O2` (configuration not stated), the inhibition is reported as 3.39% (inactive).
For `CCC1CCc2c(sc3nc(SCC(=O)Nc4ccc(Br)cc4)n(-c4ccccc4)c(=O)c23)C1` (configuration not stated), the inhibition was 10.8% (inactive).
In the case of `O=C(CCC(=O)OCc1ccc(Cl)cc1)Nc1ccc([N+](=O)[O-])cc1`, the inhibition is reported as 59.3% (active).
For `CCOC(=O)N1CCN(c2cc(NCCO)c3c4c(onc24)-c2ccccc2C3=O)CC1`, the inhibition was 15.8% (inactive).
For `C=CCn1c(C)c(/C=c2/sc3n(c2=O)C(c2ccc(OC)c(Br)c2)C(C(=O)OCC)=C(C)N=3)c2ccccc21` (configuration not stated), the inhibition was -0.97% (inactive).
In the case of `COc1ccc2c(c1)CC(C(=O)Nc1ccc(-c3cn[nH]c3)cc1O[C@H]1CCOC1)CO2` (some centres not stated), the inhibition is reported as 16.3% (inactive).
With `O=C(Cc1ccccc1)NC(c1ccc(Cl)cc1)c1ccc2cccnc2c1O` (configuration not stated) the inhibition was -1.99% (inactive).
For `c1ccc(CCCCNc2nccc(Nc3ccncn3)n2)cc1`, the inhibition was 61.3% (active).
For `CCOC(=O)c1c(NC(=O)CSc2nnc(CNC(=O)c3cccc(OC)c3)n2C)sc2c1CCCCC2`, the inhibition was -18.6% (inactive).
For `CN1CCN(CCOCCOc2ccc3c(c2)CCC3)CC1`, the inhibition was 11.3% (inactive).
`Cc1cccnc1NC(=O)CSc1nnc(COc2ccc(C(C)C)cc2)n1C` was tested, and the inhibition was 53.7% (active).
With `O=C(NCCOc1ccccc1)c1cc(-c2ccccc2)nc2c(Cl)cccc12` the inhibition was -8.8% (inactive).
For `COc1ccc2c(c1)CC(C(=O)Nc1ccc(-c3ccncc3)cc1Oc1ccccc1)CO2` (configuration not stated), the inhibition was 12.9% (inactive).
`O=C1NC(=O)N(c2ccccc2F)C(=O)/C1=C\c1ccco1` was tested, and the inhibition was 40% (inactive).
For `CN(C)/C=C/C=C/C=C1\CCC\C(=C/C=C/C=C/N(C)C)C1=O`, the inhibition was 98.9% (active).
For `C/C(=N\N=C1\NC(=O)CC(C(=O)Nc2cccc(C(=O)O)c2)S1)c1ccccc1` (configuration not stated), the inhibition was 7.7% (inactive).
`CCN1C(=O)/C(=C\c2ccc(O)cc2)C(=O)NC1=S` was tested, and the inhibition was 3.62% (inactive).
For `COc1ccccc1C(=O)N1CCN=C1SCc1cccnc1`, the inhibition was -16.8% (inactive).
With `O=C(OCCN=C1NS(=O)(=O)c2ccccc21)c1ccc([N+](=O)[O-])cc1` the inhibition was -14% (inactive).
For `O=C(CSc1ncnc2nc[nH]c12)c1ccc(O)c(O)c1`, the inhibition was 82.1% (active).
In the case of `CCNc1nc(OC)cc(OC)n1`, the inhibition is reported as -5.7% (inactive).
In the case of `CCOc1ccc2[nH]c(=O)c(CN(CCO)C(=O)c3ccco3)cc2c1`, the inhibition is reported as 6.48% (inactive).
In the case of `CC(C)Nc1cc(N2CCN(c3ncccn3)CC2)c2noc3c2c1C(=O)c1ccccc1-3`, the inhibition is reported as 5.09% (inactive).
`COc1ccccc1NC(=O)N1CCC(CO)(Cc2ccccc2Cl)CC1` was tested, and the inhibition was -1.19% (inactive).
In the case of `N#CC1=C(SCC(=O)Nc2cccc(F)c2)NC(=O)CC1c1ccccc1F` (configuration not stated), the inhibition is reported as 3.64% (inactive).
With `Cc1cc(S(=O)(=O)Nc2ccc3c(c2)OCCO3)ccc1-n1cnnn1` the inhibition was 53% (active).
For `CC(=O)Nc1cc(C(=O)NCCN2CCOCC2)cc(-n2ncc3cc(Nc4c(Cl)cccc4Cl)ccc32)c1`, the inhibition was -3% (inactive).
In the case of `CC12CCOCC1C2C(=O)Nc1ccc(N=Nc2ccccc2)cc1` (configuration not stated), the inhibition is reported as -6.59% (inactive).
`O=C(COc1ccc(Cl)cc1Cl)Nc1cccc(Br)c1` was tested, and the inhibition was -1.08% (inactive).
In the case of `CN(C(=O)c1ccccc1)c1cccc(N)c1`, the inhibition is reported as -4.8% (inactive).
In the case of `COc1ccc(CN2CCN(Cc3cc(OC)c(OC)c(OC)c3)CC2)cc1`, the inhibition is reported as 70.5% (active).
`COc1ccccc1CNC(=O)c1ccccc1Br` was tested, and the inhibition was 7.79% (inactive).
For `COc1ccc(N2CCN(Cc3coc4ccc(Cl)cc4c3=O)CC2)cc1`, the inhibition was 10.4% (inactive).
With `CCN(CC)S(=O)(=O)c1ccc(OCC(=O)Nc2ccc(C(C)=O)cc2)c([N+](=O)[O-])c1` the inhibition was -5.88% (inactive).
`COc1ccc(CN2CCCCC2)c(OC)c1` was tested, and the inhibition was -6.28% (inactive).
`CC1CN(Cc2ccc3ccccc3c2)CC(C)O1` (configuration not stated) was tested, and the inhibition was 1.44% (inactive).
`COC(=O)C1(C)NC(c2ccc(C)cc2)C2C(=O)N(c3ccc(C)cc3)C(=O)C21` (configuration not stated) was tested, and the inhibition was 10.8% (inactive).
In the case of `Cc1cnc(NCc2ccc3c(c2)OCO3)nc1Nc1ccccc1`, the inhibition is reported as 69.7% (active).
With `C=CCc1ccccc1OCCN1CCNCC1` the inhibition was 26.5% (inactive).
`O=C(Nc1cc(Cl)ccc1Cl)c1cc(C2CC2)on1` was tested, and the inhibition was -4.67% (inactive).
`COc1ccc(C(=O)N/N=C/c2ccc(O)c3ncccc23)cc1` was tested, and the inhibition was 100% (active).
`CN(CCc1ccccn1)CC(=O)N1CCc2ccccc21` was tested, and the inhibition was 93% (active).
For `COc1cccc(C(C)N(C)C(=O)c2cc(COc3ccc(C(C)=O)cc3)on2)c1` (configuration not stated), the inhibition was 11.1% (inactive).
With `CC(C)c1ccc(NC(=O)CSc2nnc(CNC(=O)c3ccccc3)n2C)cc1` the inhibition was 14% (inactive).
For `O=C(O)C1Nc2ccc(Cl)cc2C2C=CCC12` (configuration not stated), the inhibition was 77% (active).
With `CC1CCC(C(C)C)C(OC(=O)COC(=O)c2cnccn2)C1` (configuration not stated) the inhibition was 2.66% (inactive).
In the case of `COc1ccc(-c2csc3nc(C)n(N)c(=O)c23)cc1OC`, the inhibition is reported as 14.4% (inactive).
`CC(C)[C@@H](CO)Nc1ccc2ncc(-c3ccccc3F)n2n1` was tested, and the inhibition was -14.3% (inactive).
With `Cc1ccc(C(C)C)c(OCc2n[nH]c(=S)n2C)c1` the inhibition was 2.35% (inactive).
`CN(C)c1cccc(Nc2ccc(-c3cccc(C=O)c3)cn2)c1` was tested, and the inhibition was 50.8% (active).
For `COc1cc(Br)c(/C=C2/NC(=O)N(c3cccc(Cl)c3)C2=O)cc1OC`, the inhibition was -4.06% (inactive).
With `C[C@@H](c1ccccc1)N1C(=O)[C@H]2[C@H]3[C@H](O)C=CC(=O)[C@@H]3CC[C@H]2C1=O` the inhibition was 17.6% (inactive).
For `Cn1c(=NC(=O)CCOc2ccccc2)sc2cc(Br)ccc21`, the inhibition was 3.97% (inactive).
With `CN(C)S(=O)(=O)c1ccc(C(=O)NCc2nnc(SCC(=O)N3N=C(c4cccs4)CC3c3ccc(F)cc3)n2C)cc1` (configuration not stated) the inhibition was -5.15% (inactive).
`CSc1cccc(NC(=O)C2C3C=CC4(O3)C2C(=O)N(CCCN2CCCC(C)C2)C4C(=O)NC2CCCCC2)c1` (configuration not stated) was tested, and the inhibition was 1.08% (inactive).
In the case of `COc1ccc2[nH]c3c(c2c1)CCOC31CCN(C(=O)N[C@@H](C)c2ccccc2)CC1`, the inhibition is reported as -20.6% (inactive).
For `O=C(N/N=C\c1ccc(Cl)cc1Cl)c1ccccc1O`, the inhibition was 9.14% (inactive).
In the case of `CSc1ccc(CN2CCN(S(=O)(=O)c3ccc([N+](=O)[O-])cc3)CC2)cc1`, the inhibition is reported as 53.2% (active).
In the case of `COCc1nc2ccccc2n1CCc1noc(-c2cccs2)n1`, the inhibition is reported as 8.99% (inactive).
`C=C(C)CN(CC)C(=O)C1CCN(Cc2cc(OC)ccc2OC)CC1` was tested, and the inhibition was 33.5% (inactive).
